Measurements taken from the supplement of paper PMC10849652.
About 8,800 targets were measured; listed, in parts, are those with a hit and a random draw of the rest. About 0.5% of all pairs of compound and target were hits.

What was measured:
Test in all cases: log2 fold change, soluble protein after heating vs DMSO (PISA); higher = thermal stabilisation; K562 lysate, 10 uM; active = over 0.2 and 3.5 SD of the protein, either way, in both replicates (recomputed)
nilotinib = compound: Cc1cn(-c2cc(NC(=O)c3ccc(C)c(Nc4nccc(-c5cccnc5)n4)c3)cc(C(F)(F)F)c2)cn1 [nilotinib]
In short: (§1)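 Soluble protein was defined as the supernatant remaining after 21,000xg for 90 min, following pooling of heated aliquots and adjustment to 0.5% NP-40 at 4°C. Before that, crude K562 extract at 1 mg/mL protein in PBS pH 7.4 with 1 mM MgCl2 was treated with 10 μM compound for 30 min and heated for 3 min across 48°C-58°C. Quantification used TMTpro 16plex LC-MS/MS with channel sums equalised, and values are log-two fold changes in thermal stability relative to solvent controls from duplicates.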

[1] = compound: Cc1nc(Nc2n[nH]c3c2CN(C(=O)N[C@H](CN(C)C)c2ccccc2)C3(C)C)c2sccc2n1
In short: as §1

dasatinib = compound: Cc1nc(Nc2ncc(C(=O)Nc3c(C)cccc3Cl)s2)cc(N2CCN(CCO)CC2)n1 [dasatinib]
In short: as §1

[2] = compound: Cc1ncc(-c2ccnc(Nc3ccc(S(C)(=O)=O)cc3)n2)n1C(C)C
In short: as §1

[3] = compound: Cn1cc(-c2ccc3c(c2)CCN3C(=O)Cc2cccc(C(F)(F)F)c2)c2c(N)ncnc21
In short: as §1

quisinostat = compound: Cn1cc(CNCC2CCN(c3ncc(C(=O)NO)cn3)CC2)c2ccccc21 [quisinostat]
In short: as §1

tipifarnib = compound: Cn1cncc1[C@@](N)(c1ccc(Cl)cc1)c1ccc2c(c1)c(-c1cccc(Cl)c1)cc(=O)n2C [tipifarnib]
In short: as §1

[4] = compound: NC(=O)Nc1cc(-c2cccc(F)c2)sc1C(=O)N[C@H]1CCCNC1
In short: as §1

[5] = compound: NC(=O)c1cnc(N[C@@H]2CCCC[C@@H]2N)nc1Nc1cccc(-n2nccn2)c1
In short: as §1

[6] = compound: NC1(c2ccc(-c3nc4ccn5c(=O)[nH]nc5c4cc3-c3ccccc3)cc2)CCC1
In short: as §1

Measured: log2 fold change

ZC3H11A (UniProt O75152)
Chain of UniProt O75152 (O75152 whole entry, looked up): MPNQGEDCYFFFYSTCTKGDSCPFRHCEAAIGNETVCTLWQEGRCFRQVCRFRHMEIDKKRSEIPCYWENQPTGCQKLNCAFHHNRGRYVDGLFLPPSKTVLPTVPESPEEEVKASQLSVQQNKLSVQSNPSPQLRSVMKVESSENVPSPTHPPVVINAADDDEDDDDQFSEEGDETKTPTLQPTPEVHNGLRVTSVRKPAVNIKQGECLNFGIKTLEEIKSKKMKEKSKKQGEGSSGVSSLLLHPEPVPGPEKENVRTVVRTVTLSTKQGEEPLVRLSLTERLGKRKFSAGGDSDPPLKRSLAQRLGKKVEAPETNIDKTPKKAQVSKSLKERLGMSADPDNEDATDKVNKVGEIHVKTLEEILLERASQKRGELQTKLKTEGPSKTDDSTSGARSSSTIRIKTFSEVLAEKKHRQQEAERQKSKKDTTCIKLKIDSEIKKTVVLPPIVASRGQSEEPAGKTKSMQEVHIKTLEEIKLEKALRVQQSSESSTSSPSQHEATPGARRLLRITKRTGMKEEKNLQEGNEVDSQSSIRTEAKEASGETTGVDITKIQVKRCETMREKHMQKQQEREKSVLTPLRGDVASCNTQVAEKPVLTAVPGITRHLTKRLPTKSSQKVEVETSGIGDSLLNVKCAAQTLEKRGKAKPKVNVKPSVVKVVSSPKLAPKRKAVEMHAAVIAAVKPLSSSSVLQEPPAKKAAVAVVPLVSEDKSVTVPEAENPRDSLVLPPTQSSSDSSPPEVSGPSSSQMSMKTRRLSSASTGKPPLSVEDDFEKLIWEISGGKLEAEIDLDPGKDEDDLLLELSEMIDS
inactive: nilotinib -0.021 | [1] -0.006 | dasatinib -0.021 | [2] 0.041 | [3] -0.022 | quisinostat -0.094 | tipifarnib -0.007 | [4] 0 | [5] 0.004 | [6] 0.035

UXT isoform 2 (UniProt Q9UBK9)
inactive: nilotinib 0.012 | [1] -0.019 | dasatinib 0.079 | [2] 0.019 | [3] -0.05 | quisinostat -0.03 | tipifarnib -0.015 | [4] -0.04 | [5] -0.026 | [6] -0.036

WDR20 isoform 7 (UniProt Q8TBZ3)
Chain of UniProt Q8TBZ3 (Q8TBZ3 whole entry, looked up): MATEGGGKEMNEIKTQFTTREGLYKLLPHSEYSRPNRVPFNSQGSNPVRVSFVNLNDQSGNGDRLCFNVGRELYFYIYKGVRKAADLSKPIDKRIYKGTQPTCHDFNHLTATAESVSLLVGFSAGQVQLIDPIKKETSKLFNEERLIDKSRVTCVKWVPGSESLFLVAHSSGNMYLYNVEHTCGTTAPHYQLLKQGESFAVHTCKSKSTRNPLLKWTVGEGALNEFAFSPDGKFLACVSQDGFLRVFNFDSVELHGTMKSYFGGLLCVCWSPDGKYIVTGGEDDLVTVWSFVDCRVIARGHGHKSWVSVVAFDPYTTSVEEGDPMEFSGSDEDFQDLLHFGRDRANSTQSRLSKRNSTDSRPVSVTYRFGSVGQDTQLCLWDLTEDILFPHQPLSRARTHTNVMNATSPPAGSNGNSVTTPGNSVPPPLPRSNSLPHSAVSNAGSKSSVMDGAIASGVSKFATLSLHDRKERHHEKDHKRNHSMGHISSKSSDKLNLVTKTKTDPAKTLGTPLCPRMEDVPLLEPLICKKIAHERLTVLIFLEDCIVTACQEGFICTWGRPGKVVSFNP
inactive: nilotinib -0.001 | [1] 0.029 | dasatinib 0.055 | [2] -0.229 | [3] 0.038 | quisinostat 0.027 | tipifarnib -0.174 | [4] 0.009 | [5] -0.026 | [6] -0.042

ZFPM1 (UniProt Q8IX07)
inactive: nilotinib 0.036 | [1] -0.075 | dasatinib -0.087 | [2] 0.042 | [3] 0.095 | quisinostat -0.189 | tipifarnib 0.044 | [4] 0.034 | [5] -0.082 | [6] -0.018

VPS33A (UniProt Q96AX1)
inactive: nilotinib -0.007 | [1] -0.004 | dasatinib -0.007 | [2] -0.027 | [3] 0.045 | quisinostat -0.018 | tipifarnib -0.006 | [4] 0.041 | [5] 0.021 | [6] -0.034

WDR24 (UniProt Q96S15)
inactive: nilotinib 0.124 | [1] -0.09 | dasatinib -0.072 | [2] 0.05 | [3] -0.022 | quisinostat -0.013 | tipifarnib -0.096 | [4] 0.038 | [5] 0.04 | [6] -0.002

ZNHIT6 (UniProt Q9NWK9)
Chain of UniProt Q9NWK9 (Q9NWK9 whole entry, looked up): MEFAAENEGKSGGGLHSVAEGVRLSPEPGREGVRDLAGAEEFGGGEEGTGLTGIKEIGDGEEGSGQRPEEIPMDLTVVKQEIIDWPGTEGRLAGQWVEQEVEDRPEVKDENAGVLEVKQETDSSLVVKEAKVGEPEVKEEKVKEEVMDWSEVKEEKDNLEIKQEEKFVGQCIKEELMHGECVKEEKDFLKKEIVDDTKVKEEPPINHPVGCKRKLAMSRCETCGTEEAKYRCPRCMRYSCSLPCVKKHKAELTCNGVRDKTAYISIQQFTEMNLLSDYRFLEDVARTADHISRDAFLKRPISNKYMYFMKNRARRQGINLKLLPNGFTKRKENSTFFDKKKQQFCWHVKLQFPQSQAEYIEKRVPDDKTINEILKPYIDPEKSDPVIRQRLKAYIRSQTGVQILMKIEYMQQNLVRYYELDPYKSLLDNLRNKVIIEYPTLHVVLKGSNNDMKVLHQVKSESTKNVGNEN
inactive: nilotinib -0.023 | [1] 0 | dasatinib -0.037 | [2] -0.005 | [3] 0.004 | quisinostat -0.04 | tipifarnib 0.014 | [4] 0.087 | [5] 0.028 | [6] -0.022

WDCP (UniProt Q9H6R7)
inactive: nilotinib -0.01 | [1] 0.001 | dasatinib -0.035 | [2] 0.006 | [3] -0.018 | quisinostat -0.107 | tipifarnib 0.009 | [4] 0.014 | [5] -0.069 | [6] 0.007

ZC3HC1 (UniProt Q86WB0)
inactive: nilotinib -0.013 | [1] -0.005 | dasatinib 0.029 | [2] 0.007 | [3] -0.009 | quisinostat -0.033 | tipifarnib -0.03 | [4] 0.025 | [5] 0.017 | [6] 0.024

VTN (UniProt P04004)
inactive: nilotinib 0.04 | [1] 0.064 | dasatinib 0.019 | [2] -0.102 | [3] 0 | quisinostat 0.022 | tipifarnib -0.092 | [4] 0.006 | [5] -0.063 | [6] -0.03

YRDC (UniProt Q86U90)
inactive: nilotinib 0 | [1] 0.021 | dasatinib 0.022 | [2] 0.018 | [3] -0.019 | quisinostat -0.019 | tipifarnib 0.008 | [4] -0.004 | [5] 0.01 | [6] -0.003

UTP18 (UniProt Q9Y5J1)
inactive: nilotinib 0.059 | [1] -0.009 | dasatinib 0.005 | [2] -0.179 | [3] -0.03 | quisinostat -0.034 | tipifarnib -0.002 | [4] 0.058 | [5] -0.016 | [6] 0.074

VAMP2 (UniProt P63027)
inactive: nilotinib -0.034 | [1] 0.034 | dasatinib 0.002 | [2] 0.066 | [3] -0.009 | quisinostat 0.262 | tipifarnib 0.041 | [4] -0.027 | [5] 0.019 | [6] 0.067

WDHD1 (UniProt O75717)
inactive: nilotinib -0.008 | [1] 0.026 | dasatinib -0.023 | [2] 0.012 | [3] 0.01 | quisinostat -0.029 | tipifarnib -0.01 | [4] 0.008 | [5] 0.013 | [6] 0.01

ZMAT2 (UniProt Q96NC0)
inactive: nilotinib -0.014 | [1] 0.037 | dasatinib 0.022 | [2] 0.027 | [3] 0.033 | quisinostat -0.066 | tipifarnib -0.013 | [4] -0.044 | [5] 0.002 | [6] -0.03

UNC13D (UniProt Q70J99)
inactive: nilotinib 0.043 | [1] -0.014 | dasatinib -0.05 | [2] 0 | [3] 0 | quisinostat -0.079 | tipifarnib -0.006 | [4] 0.05 | [5] 0.022 | [6] -0.024

YTHDF3 (UniProt Q7Z739)
inactive: nilotinib -0.246 | [1] -0.038 | dasatinib 0.022 | [2] 0.014 | [3] -0.006 | quisinostat -0.06 | tipifarnib -0.311 | [4] 0.063 | [5] -0.016 | [6] -0.039

VCPIP1 (UniProt Q96JH7)
Chain of UniProt Q96JH7 (Q96JH7 whole entry, looked up): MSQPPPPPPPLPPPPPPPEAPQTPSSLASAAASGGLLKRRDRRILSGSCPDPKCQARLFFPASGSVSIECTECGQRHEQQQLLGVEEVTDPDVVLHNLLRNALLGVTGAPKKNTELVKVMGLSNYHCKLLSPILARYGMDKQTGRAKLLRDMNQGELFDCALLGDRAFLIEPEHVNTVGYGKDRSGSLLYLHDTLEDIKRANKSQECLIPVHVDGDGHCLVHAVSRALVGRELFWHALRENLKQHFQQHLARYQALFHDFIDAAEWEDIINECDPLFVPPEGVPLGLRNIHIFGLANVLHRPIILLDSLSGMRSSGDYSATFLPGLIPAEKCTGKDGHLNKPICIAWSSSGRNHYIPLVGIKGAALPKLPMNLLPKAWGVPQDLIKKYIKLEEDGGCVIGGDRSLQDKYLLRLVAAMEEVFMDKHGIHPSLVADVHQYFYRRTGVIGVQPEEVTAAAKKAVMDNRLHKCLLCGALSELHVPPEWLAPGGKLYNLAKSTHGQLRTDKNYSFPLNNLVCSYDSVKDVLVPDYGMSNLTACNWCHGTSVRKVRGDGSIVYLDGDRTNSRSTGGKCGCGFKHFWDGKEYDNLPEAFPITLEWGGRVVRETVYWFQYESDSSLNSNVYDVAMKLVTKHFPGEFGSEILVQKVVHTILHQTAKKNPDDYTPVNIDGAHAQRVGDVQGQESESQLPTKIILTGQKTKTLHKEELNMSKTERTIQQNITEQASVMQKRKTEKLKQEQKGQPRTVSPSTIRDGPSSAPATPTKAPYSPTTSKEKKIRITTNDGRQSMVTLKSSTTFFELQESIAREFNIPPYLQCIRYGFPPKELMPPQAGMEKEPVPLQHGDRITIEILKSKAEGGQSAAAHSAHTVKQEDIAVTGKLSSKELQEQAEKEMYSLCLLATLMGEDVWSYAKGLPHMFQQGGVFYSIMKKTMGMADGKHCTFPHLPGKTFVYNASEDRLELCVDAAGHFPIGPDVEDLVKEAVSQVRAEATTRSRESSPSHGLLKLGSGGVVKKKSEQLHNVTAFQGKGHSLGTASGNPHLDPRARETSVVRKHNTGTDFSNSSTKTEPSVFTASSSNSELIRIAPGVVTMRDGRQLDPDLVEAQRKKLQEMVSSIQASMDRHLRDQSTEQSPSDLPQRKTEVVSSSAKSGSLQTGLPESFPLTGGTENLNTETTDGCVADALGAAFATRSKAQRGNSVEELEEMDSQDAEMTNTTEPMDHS
inactive: nilotinib -0.006 | [1] 0.044 | dasatinib -0.045 | [2] -0.025 | [3] 0.016 | quisinostat -0.046 | tipifarnib 0.011 | [4] 0.031 | [5] 0.029 | [6] -0.059

USP48 isoform 8 (UniProt Q86UV5)
inactive: nilotinib 0.018 | [1] 0.008 | dasatinib 0.001 | [2] 0 | [3] 0.015 | quisinostat -0.04 | tipifarnib -0.011 | [4] 0.008 | [5] -0.001 | [6] -0.024

ZFYVE19 (UniProt Q96K21)
inactive: nilotinib 0.014 | [1] -0.001 | dasatinib 0.007 | [2] 0.053 | [3] -0.041 | quisinostat -0.01 | tipifarnib 0.006 | [4] -0.003 | [5] 0.014 | [6] 0.003

VPS37B (UniProt Q9H9H4)
inactive: nilotinib 0.025 | [1] -0.078 | dasatinib -0.024 | [2] 0.046 | [3] -0.01 | quisinostat -0.05 | tipifarnib -0.002 | [4] -0.024 | [5] -0.005 | [6] 0

XPO6 (UniProt Q96QU8)
inactive: nilotinib 0.005 | [1] 0.027 | dasatinib -0.008 | [2] -0.054 | [3] -0.026 | quisinostat -0.123 | tipifarnib -0.018 | [4] 0.078 | [5] 0.033 | [6] -0.04

UQCC2 (UniProt Q9BRT2)
Chain of UniProt Q9BRT2 (Q9BRT2 whole entry, looked up): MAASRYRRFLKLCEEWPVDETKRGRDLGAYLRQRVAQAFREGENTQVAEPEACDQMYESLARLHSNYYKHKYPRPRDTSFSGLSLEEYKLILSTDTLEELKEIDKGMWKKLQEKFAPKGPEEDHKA
inactive: nilotinib -0.018 | [1] -0.006 | dasatinib 0.002 | [2] 0.012 | [3] -0.001 | quisinostat 0 | tipifarnib 0.058 | [4] -0.076 | [5] -0.005 | [6] 0.018

ZC3H13 (UniProt Q5T200)
inactive: nilotinib -0.033 | [1] 0.137 | dasatinib -0.035 | [2] 0.144 | [3] -0.044 | quisinostat -0.067 | tipifarnib -0.184 | [4] 0.002 | [5] 0.028 | [6] -0.049

USP9X (UniProt Q93008)
inactive: nilotinib -0.01 | [1] 0 | dasatinib -0.045 | [2] 0.002 | [3] 0 | quisinostat -0.017 | tipifarnib -0.024 | [4] 0.03 | [5] 0.02 | [6] -0.003

XPO5 (UniProt Q9HAV4)
inactive: nilotinib -0.025 | [1] -0.016 | dasatinib -0.068 | [2] 0.013 | [3] 0.005 | quisinostat -0.092 | tipifarnib -0.015 | [4] 0.029 | [5] 0.023 | [6] -0.024

VPS18 (UniProt Q9P253)
inactive: nilotinib -0.013 | [1] -0.029 | dasatinib -0.016 | [2] 0.003 | [3] -0.005 | quisinostat -0.018 | tipifarnib -0.05 | [4] 0.029 | [5] 0.01 | [6] -0.019

VRK1 (UniProt Q99986)
inactive: nilotinib -0.002 | [1] 0 | dasatinib -0.001 | [2] 0.005 | [3] 0.032 | quisinostat -0.059 | tipifarnib -0.018 | [4] 0.015 | [5] 0.003 | [6] -0.046

WDR62 isoform 4 (UniProt O43379)
Chain of UniProt O43379 (O43379 whole entry, looked up): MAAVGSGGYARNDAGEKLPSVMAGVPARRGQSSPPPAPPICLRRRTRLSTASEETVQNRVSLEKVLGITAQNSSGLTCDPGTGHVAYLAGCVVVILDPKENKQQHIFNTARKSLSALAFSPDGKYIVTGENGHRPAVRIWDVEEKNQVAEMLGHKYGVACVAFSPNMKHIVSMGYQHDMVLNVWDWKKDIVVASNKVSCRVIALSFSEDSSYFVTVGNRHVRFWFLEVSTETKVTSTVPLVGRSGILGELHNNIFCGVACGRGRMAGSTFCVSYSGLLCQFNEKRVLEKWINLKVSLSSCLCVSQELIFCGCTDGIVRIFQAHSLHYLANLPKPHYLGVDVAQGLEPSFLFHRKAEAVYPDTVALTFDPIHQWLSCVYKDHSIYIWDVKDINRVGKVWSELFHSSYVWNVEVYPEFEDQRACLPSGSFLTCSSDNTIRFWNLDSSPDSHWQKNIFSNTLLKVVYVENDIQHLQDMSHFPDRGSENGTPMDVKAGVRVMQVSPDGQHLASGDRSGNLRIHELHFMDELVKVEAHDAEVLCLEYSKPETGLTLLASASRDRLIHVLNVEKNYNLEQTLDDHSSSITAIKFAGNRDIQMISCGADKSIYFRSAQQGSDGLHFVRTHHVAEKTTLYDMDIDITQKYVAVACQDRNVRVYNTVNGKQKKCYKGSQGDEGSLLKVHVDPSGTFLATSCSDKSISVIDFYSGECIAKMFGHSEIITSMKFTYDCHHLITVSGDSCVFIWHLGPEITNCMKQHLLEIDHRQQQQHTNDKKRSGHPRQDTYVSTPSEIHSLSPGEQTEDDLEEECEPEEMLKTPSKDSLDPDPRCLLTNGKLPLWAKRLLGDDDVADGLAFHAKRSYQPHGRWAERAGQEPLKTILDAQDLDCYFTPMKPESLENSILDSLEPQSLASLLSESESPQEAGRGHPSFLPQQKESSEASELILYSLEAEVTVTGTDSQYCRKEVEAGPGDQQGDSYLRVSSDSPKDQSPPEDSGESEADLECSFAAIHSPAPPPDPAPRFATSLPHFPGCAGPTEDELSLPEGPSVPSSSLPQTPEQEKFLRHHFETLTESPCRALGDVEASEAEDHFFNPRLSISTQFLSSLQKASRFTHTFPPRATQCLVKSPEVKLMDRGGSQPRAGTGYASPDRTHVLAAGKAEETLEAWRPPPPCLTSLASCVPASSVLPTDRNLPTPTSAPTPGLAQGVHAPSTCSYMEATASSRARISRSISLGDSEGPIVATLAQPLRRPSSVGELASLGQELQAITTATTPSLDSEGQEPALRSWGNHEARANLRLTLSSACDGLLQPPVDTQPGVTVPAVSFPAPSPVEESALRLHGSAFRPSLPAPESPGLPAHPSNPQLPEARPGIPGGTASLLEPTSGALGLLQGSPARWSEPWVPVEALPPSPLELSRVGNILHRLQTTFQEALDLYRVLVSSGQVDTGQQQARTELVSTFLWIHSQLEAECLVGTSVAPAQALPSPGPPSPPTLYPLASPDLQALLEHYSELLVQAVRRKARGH
inactive: nilotinib -0.001 | [1] 0.003 | dasatinib -0.026 | [2] 0 | [3] 0.022 | quisinostat -0.103 | tipifarnib -0.051 | [4] 0.031 | [5] -0.02 | [6] -0.031

WDR45 isoform 2 (UniProt Q9Y484)
Chain of UniProt Q9Y484 (Q9Y484 whole entry, looked up): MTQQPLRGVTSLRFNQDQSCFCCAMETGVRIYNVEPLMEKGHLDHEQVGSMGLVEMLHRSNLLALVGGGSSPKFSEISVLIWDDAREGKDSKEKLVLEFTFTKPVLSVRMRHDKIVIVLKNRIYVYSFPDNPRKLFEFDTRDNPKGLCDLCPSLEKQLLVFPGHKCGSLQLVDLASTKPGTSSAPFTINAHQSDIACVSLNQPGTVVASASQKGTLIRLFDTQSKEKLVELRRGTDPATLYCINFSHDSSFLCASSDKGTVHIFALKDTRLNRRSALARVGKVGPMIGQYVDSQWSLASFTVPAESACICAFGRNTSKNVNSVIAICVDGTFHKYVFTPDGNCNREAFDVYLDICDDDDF
inactive: nilotinib 0.04 | [1] -0.01 | dasatinib -0.085 | [2] -0.027 | [3] 0.049 | quisinostat 0.06 | tipifarnib 0.009 | [4] 0.013 | [5] -0.042 | [6] -0.028
